Test results: PubChem BioAssay
For some of these results: Results with a measured potency or affinity are listed apart. Activity calls are given as the source filed them. Unless noted, the rule behind the calls is not given here.

What was measured:
[1] = antimalarial activity against Dd2 strain (AID 2302;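 active = growth inhibition above 50% at the single 2 µM test dose, taken to imply half-maximal potency below 2 µM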;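 note: 0% = DMSO untreated growth and 100% = chloroquine plus artemisinin killed control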); conditions: P. falciparum Dd2 in RBCs, LDH growth readout, 72 h; at 2 µM; hits give high values
[2] = HepG2 cytotoxicity, primary screen, cytotoxicity control for P. falciparum antimalarial project, cell-based, ATP luminescence (AID 2303;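 active = inhibition above 50%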;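 note: 0% = DMSO wells and 100% = digitonin-killed cells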); conditions: HepG2 viability, 24-48 h, at 10 µM, hits give high values
[3] = target: L-lactate dehydrogenase (Plasmodium falciparum (isolate CDC / Honduras)) (UniProt Q27743); assay: PfLDH activity inhibition – cell lysate, 3D7 strain, counter-screen for P. falciparum growth inhibition project (AID 2304);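 note: 0% = vehicle and 100% = reference inhibitor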; conditions: P. falciparum 3D7 crude extract, LDH APAD/NBT absorbance; at 2 µM; hits give high values
L-lactate dehydrogenase (Plasmodium falciparum (isolate CDC / Honduras)), sequence (Q27743 whole entry, looked up): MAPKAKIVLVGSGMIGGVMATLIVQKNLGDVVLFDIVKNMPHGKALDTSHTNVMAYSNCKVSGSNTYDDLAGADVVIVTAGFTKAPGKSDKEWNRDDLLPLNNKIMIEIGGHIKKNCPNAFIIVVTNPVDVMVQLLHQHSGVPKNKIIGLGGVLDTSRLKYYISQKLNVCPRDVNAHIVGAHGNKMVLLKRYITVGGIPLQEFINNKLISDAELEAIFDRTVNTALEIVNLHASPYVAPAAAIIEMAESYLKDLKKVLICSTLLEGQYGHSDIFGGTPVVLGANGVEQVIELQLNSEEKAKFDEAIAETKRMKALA

[4] = inhibition of 3D7 malaria parasite growth – strain 3D7 (AID 2306);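 note: 0% = DMSO wells and 100% = chloroquine plus artemisinin control wells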; conditions: P. falciparum 3D7 erythrocytic growth, LDH absorbance, 72 h; at 2 µM; hits give high values
[5] = target: Calcium-dependent protein kinase 1 (Plasmodium falciparum (isolate 3D7)) (UniProt P62344); assay: PfCDPK1 kinase inhibitors, biochemical, TCAMS library (AID 1159585; cut-off not given, nearly all actives have IC50 up to about 0.98 µM;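 note: inhibitors leave more ATP so luminescence rises with inhibition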); conditions: recombinant PfCDPK1, Kinase-Glo ATP depletion luminescence
Calcium-dependent protein kinase 1 (Plasmodium falciparum (isolate 3D7)), sequence (P62344 whole entry, looked up): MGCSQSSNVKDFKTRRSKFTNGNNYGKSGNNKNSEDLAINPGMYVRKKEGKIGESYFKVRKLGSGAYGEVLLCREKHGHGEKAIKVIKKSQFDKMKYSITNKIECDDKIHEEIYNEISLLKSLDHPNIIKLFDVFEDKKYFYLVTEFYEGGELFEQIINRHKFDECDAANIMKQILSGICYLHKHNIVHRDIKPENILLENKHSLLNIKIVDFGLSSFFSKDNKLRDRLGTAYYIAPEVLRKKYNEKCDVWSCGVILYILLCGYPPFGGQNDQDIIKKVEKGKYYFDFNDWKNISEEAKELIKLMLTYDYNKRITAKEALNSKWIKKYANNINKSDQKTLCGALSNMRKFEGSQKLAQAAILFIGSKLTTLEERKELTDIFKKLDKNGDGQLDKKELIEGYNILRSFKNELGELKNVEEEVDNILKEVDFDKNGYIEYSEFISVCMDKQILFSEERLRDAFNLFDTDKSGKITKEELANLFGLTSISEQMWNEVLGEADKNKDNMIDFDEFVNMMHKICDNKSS

[6] = target: Plasmodium falciparum protein kinase 6 (PK6, PF3D7_1337100) (UniProt Q8IDW1); assay: PfPK6 kinase inhibitors, biochemical, TCAMS library (AID 1159586); conditions: recombinant PfPK6, Kinase-Glo ATP depletion luminescence
Plasmodium falciparum protein kinase 6 (PK6, PF3D7_1337100), sequence (Q8IDW1 1-305): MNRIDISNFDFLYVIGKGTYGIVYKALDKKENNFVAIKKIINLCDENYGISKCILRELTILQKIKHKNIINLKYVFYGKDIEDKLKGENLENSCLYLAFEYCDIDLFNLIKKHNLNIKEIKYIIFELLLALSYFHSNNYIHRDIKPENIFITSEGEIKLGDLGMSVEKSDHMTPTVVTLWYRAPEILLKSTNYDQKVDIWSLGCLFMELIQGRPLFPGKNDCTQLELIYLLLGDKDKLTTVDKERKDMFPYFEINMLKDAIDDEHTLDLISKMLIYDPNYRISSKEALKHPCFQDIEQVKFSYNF

[7] = target: Protein kinase 7 (PK7), Plasmodium falciparum 3D7 (PF3D7_0213400) (UniProt Q7YTF7); assay: inhibition of Plasmodium PK7 catalytic activity – biochemical, TCAMS antimalarial set, Kinase-Glo luminescence (AID 1159587); conditions: recombinant PfPK7, Kinase-Glo ATP depletion luminescence
Protein kinase 7 (PK7), Plasmodium falciparum 3D7 (PF3D7_0213400), sequence (Q7YTF7 1-343): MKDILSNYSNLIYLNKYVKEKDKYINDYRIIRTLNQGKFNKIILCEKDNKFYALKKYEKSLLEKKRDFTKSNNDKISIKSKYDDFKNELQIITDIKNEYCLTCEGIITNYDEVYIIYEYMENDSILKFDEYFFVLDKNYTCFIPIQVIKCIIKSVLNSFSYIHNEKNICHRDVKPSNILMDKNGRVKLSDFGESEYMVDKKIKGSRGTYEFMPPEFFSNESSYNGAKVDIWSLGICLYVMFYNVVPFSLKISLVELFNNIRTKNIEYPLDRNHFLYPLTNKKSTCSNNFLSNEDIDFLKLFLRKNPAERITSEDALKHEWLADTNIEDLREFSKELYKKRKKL

[8] = target: Calcium-dependent protein kinase 4 (Plasmodium falciparum (isolate 3D7)) (UniProt Q8IBS5); assay: PfCDPK4 kinase inhibitors, biochemical, TCAMS library (AID 1159588; cut-off not given, nearly all actives have IC50 up to about 0.91 µM); conditions: recombinant PfCDPK4, Kinase-Glo ATP depletion luminescence
Calcium-dependent protein kinase 4 (Plasmodium falciparum (isolate 3D7)), sequence (Q8IBS5 whole entry, looked up): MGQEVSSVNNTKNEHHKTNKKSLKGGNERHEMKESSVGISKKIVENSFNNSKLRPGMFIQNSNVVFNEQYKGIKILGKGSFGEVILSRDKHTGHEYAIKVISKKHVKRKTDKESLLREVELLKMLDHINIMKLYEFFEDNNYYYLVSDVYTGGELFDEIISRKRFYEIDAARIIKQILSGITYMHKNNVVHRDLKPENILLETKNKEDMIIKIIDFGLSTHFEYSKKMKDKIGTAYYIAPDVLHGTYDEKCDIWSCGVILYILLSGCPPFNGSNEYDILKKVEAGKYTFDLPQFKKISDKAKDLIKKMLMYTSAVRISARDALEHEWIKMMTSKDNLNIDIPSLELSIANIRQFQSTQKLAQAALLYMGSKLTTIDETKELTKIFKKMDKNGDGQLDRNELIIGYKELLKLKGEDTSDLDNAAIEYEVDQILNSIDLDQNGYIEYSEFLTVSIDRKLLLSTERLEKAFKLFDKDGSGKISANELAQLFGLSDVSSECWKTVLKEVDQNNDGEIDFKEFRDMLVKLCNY

c1ccc(-c2csc(Nc3nc4cc5c(cc4s3)OCO5)n2)nc1
active: growth inhibition [1] 99% | growth inhibition [4] 81%
inactive: inhibition [2] 46% | inhibition [3] -3% | outcome [5] | outcome [6] | outcome [7] | outcome [8]

Cc1cc(NCCC(=O)NCCOc2ccccc2)nc(NCCc2ccccc2)n1
inactive: growth inhibition [1] 9% | inhibition [2] -6% | inhibition [3] -1% | outcome [5] | outcome [6] | outcome [7] | outcome [8]
active: growth inhibition [4] 99%

COc1ccccc1C1CCN(C2CCC(NC(=O)c3ccc4nc(-c5ccc(C)cc5)[nH]c4c3)CC2)CC1 (stereo not given)
active: growth inhibition [1] 100% | inhibition [2] 100% | growth inhibition [4] 101%
inactive: inhibition [3] 4% | outcome [5] | outcome [6] | outcome [7] | outcome [8]

CCc1cc(NC2CCN(C)CC2)nc(Nc2ccc(C)cc2)n1
active: growth inhibition [4] 95%
inactive: growth inhibition [1] 11% | inhibition [2] 3% | inhibition [3] -7% | outcome [5] | outcome [6] | outcome [7] | outcome [8]

CCC(Cc1cnc2nc(N)nc(N)c2n1)c1ccc(C(=O)N[C@@H](CCC(=O)O)C(=O)O)cc1 (stereo not given in full)
inactive: inhibition [3] -2% | outcome [5] | outcome [6] | outcome [7] | outcome [8]
active: growth inhibition [1] 98% | inhibition [2] 64% | growth inhibition [4] 93%

O=c1ccc(-c2nc3cc(Cl)c(Cl)cc3n2Cc2ccc(Cl)cc2Cl)c[nH]1
active: growth inhibition [1] 67% | growth inhibition [4] 88%
inactive: inhibition [2] -8% | inhibition [3] -8% | outcome [5] | outcome [6] | outcome [7] | outcome [8]

CC(CN1CCN(C)CC1)C(=O)Nc1ccc(-c2cccc(-c3nc4ccc(F)cc4[nH]3)c2)cc1 (stereo not given)
inactive: inhibition [2] 8% | inhibition [3] 0% | outcome [5] | outcome [6] | outcome [7] | outcome [8]
active: growth inhibition [1] 99% | growth inhibition [4] 100%

COc1ccc2nc(C)cc(NCc3ccc4ccccc4c3)c2c1
inactive: inhibition [2] 21% | inhibition [3] -1% | outcome [5] | outcome [6] | outcome [7] | outcome [8]
active: growth inhibition [1] 75% | growth inhibition [4] 101%

CC(=O)Nc1ccc(CNC2Cc3ccc(-c4ccc(Cl)c(Cl)c4)cc3C2)cc1 (stereo not given)
active: growth inhibition [4] 89%
inactive: growth inhibition [1] 7% | inhibition [2] 49% | inhibition [3] -3% | outcome [5] | outcome [6] | outcome [7] | outcome [8]

CN1C(=O)C(=O)N(CCCCCON=C(N)N)C1=S
inactive: growth inhibition [1] 1% | inhibition [2] 21% | inhibition [3] -1% | outcome [5] | outcome [6] | outcome [7] | outcome [8]
active: growth inhibition [4] 101%

CC(C)N1CCC(N(Cc2ccc(-c3ccc(C(F)(F)F)cc3)cc2)C(=O)Cn2c(CCc3cccc(F)c3F)cc(=O)c3cn(C)nc32)CC1
inactive: inhibition [3] 6% | outcome [5] | outcome [6] | outcome [7] | outcome [8]
active: growth inhibition [1] 78% | inhibition [2] 100% | growth inhibition [4] 89%

CCC1(C)N=C(N)N=C(N)N1c1ccccc1 (stereo not given)
active: growth inhibition [4] 98%
inactive: growth inhibition [1] -2% | inhibition [2] 6% | inhibition [3] 0% | outcome [5] | outcome [6] | outcome [7] | outcome [8]

Cc1cccc2[nH]c(-c3cccc(-c4ccc(NC(=O)C5CCCO5)cc4)c3)nc12 (stereo not given)
inactive: growth inhibition [1] 13% | inhibition [2] 10% | inhibition [3] -4% | outcome [5] | outcome [6] | outcome [7] | outcome [8]
active: growth inhibition [4] 91%

O=C(/C=C/c1ccc(Cl)c(Cl)c1)N1CCC(CCN2CCC(c3nc4ccc(O)cc4[nH]3)CC2)CC1
inactive: inhibition [2] 42% | inhibition [3] 4% | outcome [5] | outcome [6] | outcome [7] | outcome [8]
active: growth inhibition [1] 60% | growth inhibition [4] 100%

c1ccc2c(CNc3nc(NCC4CCCCC4)nc4nc[nH]c34)cccc2c1
active: growth inhibition [4] 89%
inactive: growth inhibition [1] 44% | inhibition [2] -2% | inhibition [3] -2% | outcome [5] | outcome [6] | outcome [7] | outcome [8]

Cc1ccc(NC(=O)NC2CCN(c3ccnc4cc(Cl)ccc34)C2)cc1 (stereo not given)
active: growth inhibition [1] 96% | growth inhibition [4] 101%
inactive: inhibition [2] 19% | inhibition [3] 5% | outcome [5] | outcome [6] | outcome [7] | outcome [8]

COc1ccccc1CNC(=O)CCn1c(=O)[nH]c2ccsc2c1=O
active: growth inhibition [1] 75% | growth inhibition [4] 85%
inactive: inhibition [2] -5% | inhibition [3] -7% | outcome [5] | outcome [6] | outcome [7] | outcome [8]

COc1cc2c(c(Cl)c1OC)CCN(Cc1ccccc1)CC2c1ccc(NC(=O)C(F)(F)F)cc1 (stereo not given)
active: growth inhibition [1] 79% | growth inhibition [4] 85%
inactive: inhibition [2] 0% | inhibition [3] -2% | outcome [5] | outcome [6] | outcome [7] | outcome [8]

CCCNCc1ccc(-c2ccc(CN(CCOC)C(=O)COc3ccccc3Cl)cc2)nc1
active: growth inhibition [4] 96%
inactive: growth inhibition [1] 29% | inhibition [2] -1% | inhibition [3] -2% | outcome [5] | outcome [6] | outcome [7] | outcome [8]

CCCCNCc1ccc(-c2nc(CN(CCCN3CCN(C)CC3)C(=O)Nc3cccc(Cl)c3)cs2)cc1
active: growth inhibition [1] 73% | growth inhibition [4] 99%
inactive: inhibition [2] 35% | inhibition [3] 4% | outcome [5] | outcome [6] | outcome [7] | outcome [8]
